Only some compounds are listed: those with a hit (about 2.3% of all), similar ones and a draw of the others.
Calb FLC: affects C. albicans growth with fluconazole; C. albicans CaCi-2 (fluconazole-resistant clinical isolate) + fluconazole, Alamar Blue growth, 48 h; growth inhibition, % (no concentration beside the values); 300,000 tested, 0.57% active; AID 1979;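 active means growth inhibition above about 58% in most replicates, limit read from the data, passing the limit was not always enough; inconclusive means exactly half the replicates above a set limit; inactive means most replicates below a set limit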;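 further: all wells also contain fluconazole at 8 µg/ml as a sub-toxic cotreatment; 0% = median of DMSO wells and 100% = median of geldanamycin control wells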
Rpn11 inh: Rpn11 (human) deubiquitinase inhibition. AID 588493. O00487. 360,000 tested, 0.59% active. human 26S proteasome, Ub4-pepOG fluorescence polarization; 20S core pre-blocked with epoxomicin. inhibition, % at 20 µM;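 active means inhibition at 20 µM, scaled to each plate's controls, above about 33%, limit read from the data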
TPT1 inh: blocks Candida albicans tRNA 2'-phosphotransferase. recombinant caTPT1, FP RNA substrate dephosphorylation. inhibition, % at 5 µM. 300,000 tested, 0.81% active;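 active means inhibition above the mean of all tested compounds plus 3 SD, set per screening campaign, cut at about 24% in these data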;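 further: plate controls were DMSO alone for no effect and ferristatin control at 100 nM for full effect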
IDE cell inh: cellular human IDE inhibition. P14735. HEK cells, FAbetaB cleavage, fluorescence polarization. inhibition, % at 5.59 µM. 320,000 tested, 0.41% active. AID 434962;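 active means percent inhibition above the average of all tested compounds plus 3 SD, set per screening campaign, cut at about 16% in these data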;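 further: IDE supplied by intact live HEK cells; FP after avidin binding of uncleaved biotin substrate so inhibition keeps polarization high; 0% = DMSO wells and 100% = 60 µM reference IDE inhibitor Ii1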
IDE act: IDE (human) activation, cell-based; P14735; HEK cells, FAbeta-B cleavage, fluorescence polarization; 0% vehicle, 100% cell-free pure enzyme wells; activation, % at 5.96 µM; 340,000 tested, 0.073% active;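 active means activation above the mean of all tested compounds plus 3 SD, set per screening campaign, cut at about 17% in these data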
Rin1 Abl inh: blocks binding of human Rin1 to Abl; inhibition, % at 7.35 µM; TR-FRET Rin1/Abl binding, biochemical; AID 588664; P00519+Q13671; 360,000 tested, 0.4% active; in the data active means inhibition above about 5%, passing the limit was not always enough
TPT1 inh confirm: confirmation of Candida albicans TPT1 inhibitors | inhibition, % at 5 µM | 2,400 tested, 74% active | AID 2149 | shares compounds with TPT1 inh | recombinant caTPT1, fluorescence polarization, RNase T1 coupled;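 active means inhibition above the primary screen limit, the mean inhibition of all tested compounds plus 3 SD, cut at about 25% in these data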
RNase T1 inh: RNase T1 inhibition in TPT1 counter-screen; inhibition, % at 5 µM; 2,400 tested, 83% active; RNase T1 cleavage, fluorescence polarization, 1536-well; AID 2153; shares compounds with TPT1 inh;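 active means inhibition above the solvent-only control well mean plus 3 SD, limit set per screening run, cut at about 23% in these data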;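 further: plate controls were DMSO wells with enzyme for no effect and wells without RNase T1 for full effect; inhibitors block cleavage so intact labeled substrate keeps polarization high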
IDE cell inh cf: confirmation of human insulin-degrading enzyme inhibitors in cells; HEK cells, FAbetaB cleavage, fluorescence polarization; shares compounds with IDE cell inh; inhibition, % at 5.59 µM; 1,200 tested, 51% active;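 active means mean inhibition across triplicate wells above the cutoff set by the earlier primary insulin-degrading enzyme screen, cut at about 16% in these data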;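 further: 0% = DMSO wells and 100% = 60 µM reference IDE inhibitor Ii1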
HEK293 tox: HEK cell cytotoxicity, counter-screen for IDE inhibitors | inhibition, % at 5.59 µM | shares compounds with IDE cell inh | AID 449730 | 1,200 tested, 28% active | HEK293 cytotoxicity, ATP luminescence; in the data active means inhibition above about 22%;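 further: 0% = vehicle wells and 100% = reference cytotoxic drug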
* hit, by the source's call; ? = inconclusive; nt = no result given; + = active, no number.

SMILES | Calb FLC | Rpn11 inh | TPT1 inh | IDE cell inh | IDE act | Rin1 Abl inh | TPT1 inh confirm | RNase T1 inh | others
COc1cccc(C2=CC(c3ccc(N(C)C)cc3)n3ncnc3N2)c1 (configuration not stated) | 11 | nt | 38* | 18* | nt | nt | 34* | 43*
COc1cc(/C=N/N2C(=O)CSC2=S)ccc1O | 19 | 49* | 28* | 26* | -15 | -6 | 28* | 40* | IDE cell inh cf=44*;HEK293 tox=4
Cc1cc(C(C)(C)C)ccc1OCCCCN1CCCC1 | 0 | -2 | -3 | -1 | 4 | -2 | nt | nt
COCCNC(=O)C1(C)CCN(C(=O)c2cc(C(C)(C)C)nn2C)C1 (configuration not stated) | nt | 1 | nt | nt | nt | -3 | nt | nt
Cc1onc(-c2c(F)cccc2Cl)c1C(=O)Oc1ccccc1 | nt | 12 | nt | nt | nt | -2 | nt | nt
O=C1NC(=Nc2ccccc2Cl)S/C1=C\c1cccc([N+](=O)[O-])c1O | 95* | 36 | 28* | 5 | 4 | 2 | 42* | 55*
C=CCn1c(C)c(/C=C/c2cc[n+](C)cc2)c2ccccc21 | -10 | nt | 119* | 87* | -48 | -83 | 127* | 122* | IDE cell inh cf=97*;HEK293 tox=78*
CCN1C(=O)/C(=C/c2ccc(N3CCCC3)cc2)NC1=S | 3 | nt | 150* | 124* | -152 | -6 | 154* | 142* | IDE cell inh cf=158*;HEK293 tox=23*
COc1ccc(S(=O)(=O)N2CCCOC2CNC(=O)C(=O)NCCO)cc1 (configuration not stated) | nt | 2 | nt | nt | nt | -1 | nt | nt
O=C(COC(=O)CCC(=O)c1cccs1)Nc1ccc(F)c(F)c1F | nt | 7 | nt | 8 | -2 | -2 | nt | nt
COc1cc([C@@H]2c3cc4c(cc3[C@H](O)[C@H]3COC(=O)[C@H]23)OCO4)cc(OC)c1OC | nt | -8 | -2 | -4 | 7 | 3 | nt | nt
Cc1ccccc1NC(=O)c1c(C)[nH]c(=S)c(C#N)c1-c1ccc(Cl)cc1 | 3 | 13 | 30* | 8 | nt | -4 | 15 | 22*
O=C(Nc1ccccc1N1CCOCC1)c1cc(=O)[nH]c2ccccc12 | nt | 8 | nt | 3 | 3 | 1 | nt | nt
CC(=O)Nc1ccc(/C=C2/Sc3ccccc3C2=O)cc1 | 14 | 14 | 44* | 1 | -4 | -2 | 43* | 51*
CCN(CC)c1ccc2cc(C(C)=O)c(=O)oc2c1 | 1 | nt | 131* | 35* | -37 | -43 | 109* | 109* | IDE cell inh cf=18*;HEK293 tox=10
CCOC(=O)c1ccc(NC(=O)c2ccccc2[N+](=O)[O-])cc1 | -12 | -7 | -2 | 1 | -1 | 1 | nt | nt
COc1ccc(/C=c2\s/c(=C/C(=O)c3ccc(C)cc3)[nH]c2=O)c(OC)c1 | ? | nt | 67* | 88* | -67 | 0 | 28* | 37* | IDE cell inh cf=112*;HEK293 tox=12
CCOC(=O)/C(=C/C=C1\Sc2cc(OCC)c(OCC)cc2N1CC)C(C)=O | -30 | nt | + | 163* | -128 | -14 | 149* | 142* | IDE cell inh cf=92*;HEK293 tox=25*
C=CCNc1ncnc2c1[nH]c1ccccc12 | -5 | -2 | -4 | 5 | 5 | -2 | nt | nt
CCCC12CN3CC(C)(CN(C1)C31C(=O)Nc3ccc(C)cc31)C2=O (configuration not stated) | -11 | 0 | 1 | 2 | -1 | -8 | nt | nt
CC(C)c1ccc(NC(=O)CSc2n[nH]c(=O)n2C2CC2)cc1 | 4 | 0 | -1 | 0 | -2 | 2 | nt | nt
CCOC(=O)C1C(=O)NC(SCC(N)=O)=C(C#N)C1c1ccccc1OCC (configuration not stated) | 13 | nt | 70* | 37* | -34 | -3 | 68* | 78* | IDE cell inh cf=31*;HEK293 tox=6
Cc1c(C(=O)N(Cc2ccc(Cl)cc2)C2CCS(=O)(=O)C2)oc2ccccc12 (configuration not stated) | 0 | -7 | -1 | -1 | 2 | 1 | nt | nt
COCC(=O)Nc1ccc2c(c1)[C@@H]1C[C@H](CC(=O)OC)O[C@@H](CO)[C@@H]1O2 | nt | -2 | nt | nt | nt | 0 | nt | nt
CC(=O)c1cc(NC(=O)c2ccc(C)cc2)c(=O)oc1C | 3 | 4 | 3 | 9 | -1 | 5 | nt | nt
SMILES | Calb FLC | Rpn11 inh | TPT1 inh | IDE cell inh | IDE act | Rin1 Abl inh | TPT1 inh confirm | RNase T1 inh | others
CC(C)/C=C1\CC/C(=C\c2ccc(N(C)C)cc2)C1=O | 2 | nt | 121* | 68* | -177 | -3 | 121* | 118* | IDE cell inh cf=144*;HEK293 tox=13
CCOc1ccc(CCN2C(=S)N([C@@H](CC(C)C)CN3CCCC3CN3C(=S)NC[C@@H]3Cc3ccc(O)cc3)C[C@@H]2CC(C)C)cc1 (some centres not stated) | nt | 0 | nt | nt | 1 | -5 | nt | nt
CN1Cc2sc(NC(=S)NC(=O)c3ccccc3)c(C#N)c2CC1(C)C | -8 | nt | 97* | 58* | nt | nt | 85* | 90* | IDE cell inh cf=4;HEK293 tox=15
CC(=O)C1CCC2C3CC(C)=C4CC(O)CCC4(C)C3CCC12C (configuration not stated) | nt | 2 | nt | nt | 4 | 1 | nt | nt
C=CCn1cc(/C=C/c2cc[n+](C)cc2)c2ccccc21 | 71 | nt | 46* | 22* | -18 | -76 | 55* | 59* | IDE cell inh cf=67*;HEK293 tox=85*
COc1cc(/C=C/C(=O)c2ccc3c(c2)OCO3)cc(Cl)c1O | 4 | nt | 82* | 160* | -203 | 1 | 94* | 96* | IDE cell inh cf=88*;HEK293 tox=12
Fc1ccc(-[n+]2nc(Nc3ccccc3)sc2-c2ccc(OCc3ccccc3)cc2)cc1 | -17 | -6 | -1 | -5 | 4 | -1 | nt | nt
COC(=O)c1ccc(/C=C(\C#N)c2nc3ccccc3s2)cc1 | 6 | 17 | 36* | 32* | 6 | 1 | 21 | 29* | IDE cell inh cf=-2;HEK293 tox=12
Cc1c(O)c2c3c(cccc3c1O)C(=O)N(c1ccccc1)C2=O | 57 | -9 | 39* | 60* | -54 | 0 | 27* | 40* | IDE cell inh cf=87*;HEK293 tox=9
COc1cc(/C=C/C(=O)CC(=O)/C=C/c2ccc(O)c(OC)c2)ccc1O | nt | nt | 139* | 31* | -63 | 4 | 147* | 135* | IDE cell inh cf=81*;HEK293 tox=9
CC(OC(=O)/C(C#N)=C/c1ccc(N(C)C)cc1)C(=O)N(C)Cc1ccccc1 (configuration not stated) | -26 | nt | 107* | 30* | -32 | -7 | 115* | 114* | IDE cell inh cf=37*;HEK293 tox=18
Oc1[nH]c(=S)sc1/C=C1\C(c2ccccc2)=Nc2ccccc21 | 1 | nt | 138* | 18* | -14 | -5 | 130* | 136* | IDE cell inh cf=14;HEK293 tox=9
COc1ccccc1C(=O)Nc1nnc([C@H]2C[C@H](O)[C@@H](CO)O2)s1 | nt | 3 | nt | nt | nt | 2 | nt | nt
N#Cc1cc(C(=O)c2ccccc2O)cn(-c2nccs2)c1=O | 11 | nt | 44* | 39* | -51 | -3 | 42* | 52* | IDE cell inh cf=61*;HEK293 tox=14
CC(C)(C)NC(=O)C[C@H]1C[C@H](C(=O)N2CCOCC2)[C@@]2(CCC3CCCC3)c3[nH]c4cc(-c5ccco5)ccc4c3CCN2C1=O | nt | 17 | nt | nt | 3 | 3 | nt | nt
CCN(CC)S(=O)(=O)c1ccc(N/N=C/c2ccc(O)cc2)nc1 | 21 | -8 | -5 | 3 | -3 | 2 | nt | nt

Screens deposited in PubChem by several laboratories.
